Screens deposited in PubChem by National Center for Advancing Translational Sciences (NCATS).
Shown are actives, neighbours in structure and some others; about 19% of the full set was active somewhere.
HT1080 IDH1KD tx: toxicity to HT-1080 IDH1 knockdown cells (counter line). HT-1080 IDH1 knockdown viability, ATP luminescence, 48 h. Potency, µM (highest dose often 46.1 µM), usual class: cytotoxic. actives 2% (n = 360,000). AID 686971
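Cytotoxicity counter-line: IDH1KD HT-1080, 48 h, CellTiter-Glo. Curves classed by r2, magnitude and activity.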
TDP1 cell CPT: DT40-hTDP1 cell growth loss with CPT; chicken DT40 Tdp1-/-;hTDP1 cells + 20 nM CPT, ATP luminescence, 48 h; Potency, µM (series often up to 46.2 µM), hits mostly inhibitors; actives 12% (n = 420,000); AID 686979; further: nearly all actives have a fitted effect of over 55% in size
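Chicken DT40 Tdp1-/- cells stably complemented with human TDP1 were seeded at 400 cells/well in medium containing 20 nM camptothecin, exposed to pin-transferred compounds, and grown at 37 °C for at least 48 hr. Viability was read as ATP luminescence.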
IL1B secr inh: inflammasome signaling inhibition, IL-1 beta readout | THP-1 LPS/ATP IL-1B secretion, AlphaLISA, 16 h; hits give low values | activity change, % at 57.5 µM | actives 4.7% (n = 360,000) | AID 743279; in the data active means activity change below about -50%; inconclusive means mostly about -30% to -49%
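Secreted IL-1B measured by AlphaLISA bead assay after 16 h compound exposure of THP-1 cells; compounds (final up to 57.5 uM) added 1 h before LPS (250 ng/mL) and ATP (1.25 mM) stimulation; lower signal means less secretion.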
DT40 TDP1 no CPT: qHTS for Inhibitors of human tyrosyl-DNA phosphodiesterase 1 (TDP1): qHTS in cells in absence of CPT; Potency, µM (doses to about 46.2 µM), usual class: inhibitors; DT40 Tdp1-/- hTDP1 cells, no CPT, ATP luminescence, 48 h; actives 15% (n = 420,000); further: nearly all actives have a fitted effect of over 55% in size
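Stably hTDP1-transfected Tdp1-null chicken DT40 cells were treated with library compounds minus camptothecin and grown for at least 48 hr at 37 °C, after which cellular ATP was quantified by luminescence.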
HT1080-NT tox: kills 2HG-producing HT-1080-NT fibrosarcoma cells; HT-1080-NT fibrosarcoma viability, CellTiter-Glo ATP luminescence, 48 h; Potency, µM (highest dose often 46.1 µM), hits mostly cytotoxic; actives 1.6% (n = 360,000);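 further: NT is the 2HG producing partner of a matched IDH1 knockdown line; nearly all actives have a fitted effect of over 55% in size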
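Compounds were tested in concentration-response format on HT-1080-NT cells for 48 hours at 37 degrees C. Cell viability came from CellTiter-Glo luminescence; curves were classified by r2, response magnitude and activity.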
ELG1 repair inh: ELG1-dependent DNA repair inhibition; HEK293T ELG1-luciferase reporter, luminescence, 16 h; DNA damage induced by 5-fluorouridine; Potency, µM (doses to about 46.1 µM), actives largely listed as inhibitors; actives 2.3% (n = 330,000); further: nearly all actives have a fitted effect of over 55% in size
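Quantitative HTS, concentration-response format. 2,000 cells/well co-treated with 5-fluorouridine and compound, 16 hr in 5% CO2 at 37 °C; ONE-Glo luminescence read after 30 min.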
Hits are given with their value; ! = not active in a repeat. Unless noted, the call rests on the fitted dose curve; in most records, active means well fitted curve in the direction sought with a large enough effect; inconclusive means small, poorly fitted or top-dose-only effect, or another doubt; inactive means no such curve, though single readings can be large; an effect the other way counts as inactive or inconclusive.

For CC(N)Cc1cn(Cc2ccccc2)c2ccccc12 (configuration not stated) the results were HT1080 IDH1KD tx inconclusive, TDP1 cell CPT inconclusive, IL1B secr inh -90.2, DT40 TDP1 no CPT 20.6µM, HT1080-NT tox inconclusive and ELG1 repair inh inactive.
Screening CC1(CCCc2ccc(N(CCCl)CCCl)cc2)NC(=O)NC1=O (configuration not stated) returned HT1080 IDH1KD tx inactive, TDP1 cell CPT 0.41µM, IL1B secr inh inactive, DT40 TDP1 no CPT 0.52µM and HT1080-NT tox inactive.
Screening COC(=O)C1=C(c2ccc(C(C)=O)cc2)C[C@@H]2CC[C@H]1N2C(=O)N1CCCCC1 returned HT1080 IDH1KD tx inactive, TDP1 cell CPT 20.6µM, IL1B secr inh inactive, DT40 TDP1 no CPT 16.4µM, HT1080-NT tox inactive and ELG1 repair inh inactive.
O=c1[nH]c(=S)n(-c2ccc(Cl)cc2)c(O)c1/C=N/N1CCOCC1 was read as HT1080 IDH1KD tx inactive, TDP1 cell CPT inactive, IL1B secr inh inactive, DT40 TDP1 no CPT inactive, HT1080-NT tox inactive and ELG1 repair inh inactive.
Screening CCOC(=O)[C@]12Cc3ccc(C)cc3[C@H]1N(C1CCCCC1)C(=O)c1cc(OC)ccc12 returned HT1080 IDH1KD tx 3.26µM, TDP1 cell CPT 2.91µM, IL1B secr inh -116.4, DT40 TDP1 no CPT 2.91µM and HT1080-NT tox 4.11µM.
For Clc1ccc(-c2nc3ccc(Cl)cn3c2CN2CCCCC2)cc1 the results were HT1080 IDH1KD tx inactive, TDP1 cell CPT inconclusive, IL1B secr inh inactive, DT40 TDP1 no CPT 16µM, HT1080-NT tox inactive and ELG1 repair inh inconclusive.
O=Cc1cn(Cc2ccc(Br)cc2)c2ccccc12 was read as HT1080 IDH1KD tx inactive, TDP1 cell CPT inactive, IL1B secr inh inactive, DT40 TDP1 no CPT inactive, HT1080-NT tox inactive and ELG1 repair inh inactive.
For CSCc1nnc2n1-c1ccc(Cl)cc1C(c1ccccc1)=NC2 the results were HT1080 IDH1KD tx inactive, TDP1 cell CPT inactive, IL1B secr inh inactive, DT40 TDP1 no CPT inconclusive, HT1080-NT tox inactive and ELG1 repair inh inconclusive.
Cc1ccc(OCC(=O)N2CCN(Cc3cccnc3)CC2)cc1 was read as HT1080 IDH1KD tx inactive, TDP1 cell CPT inactive, IL1B secr inh inactive, DT40 TDP1 no CPT inactive, HT1080-NT tox inconclusive and ELG1 repair inh inactive.
For CCOC(=O)[C@]12Cc3ccccc3[C@H]1N(Cc1ccccc1)C(=O)c1cc(F)c(F)cc12 the results were HT1080 IDH1KD tx inconclusive, TDP1 cell CPT inconclusive, IL1B secr inh -67, DT40 TDP1 no CPT 23µM and HT1080-NT tox inconclusive.
For NC(=O)Oc1ccc(Cc2ccccc2)cc1 the results were TDP1 cell CPT inactive and DT40 TDP1 no CPT inconclusive.
Screening CN(C)/C=C/C(=O)C(Cl)(Cl)Cl returned HT1080 IDH1KD tx inactive, TDP1 cell CPT inactive, IL1B secr inh inactive, DT40 TDP1 no CPT inactive, HT1080-NT tox inactive and ELG1 repair inh inactive.
For N#CC1c2ccccc2C=CN1C(=O)c1ccc(N(CCCl)CCCl)cc1 (configuration not stated) the results were HT1080 IDH1KD tx inactive, TDP1 cell CPT 23µM, IL1B secr inh inconclusive, DT40 TDP1 no CPT 18µM and HT1080-NT tox inactive.
O=C(c1cc(-c2ccc(Cl)cc2)n[nH]1)N1CCN(S(=O)(=O)c2ccc(Br)s2)CC1 was read as TDP1 cell CPT inconclusive and DT40 TDP1 no CPT 15µM.
